# M1 ag = human M1 muscarinic receptor agonists, primary screen, Fluo-8 calcium fluorescence, CHO-K1 cells, HTS; Muscarinic acetylcholine receptor M1 (Homo sapiens), P11229; CHO-K1 hM1, agonist mode; 0% DMSO, 100% acetylcholine EC100; activation, % at 3 µM; actives 0.33% (n = 360,000);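 active means activation above the run's mean compound activation plus 3 SD, cut at about 16% in these data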;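 further: peak over basal fluorescence ratio within a 140 s kinetic read after compound addition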
# Target sequence (P11229 whole entry, looked up): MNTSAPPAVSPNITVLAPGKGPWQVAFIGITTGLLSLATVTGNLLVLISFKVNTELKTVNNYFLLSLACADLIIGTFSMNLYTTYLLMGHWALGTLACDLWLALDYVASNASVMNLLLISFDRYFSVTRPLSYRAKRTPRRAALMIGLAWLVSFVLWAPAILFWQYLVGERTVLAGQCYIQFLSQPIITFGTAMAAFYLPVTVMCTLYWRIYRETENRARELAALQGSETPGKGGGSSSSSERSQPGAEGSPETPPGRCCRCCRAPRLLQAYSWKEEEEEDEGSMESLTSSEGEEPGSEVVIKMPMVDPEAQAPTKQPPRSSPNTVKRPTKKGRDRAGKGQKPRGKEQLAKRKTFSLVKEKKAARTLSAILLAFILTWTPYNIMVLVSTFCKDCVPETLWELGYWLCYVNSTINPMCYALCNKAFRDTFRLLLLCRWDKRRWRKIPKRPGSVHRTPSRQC
# M1 ag parental = counter-screen for M1 agonists: effect in parental CHO-K1 cells; Fluo-8 calcium fluorescence; scaled to maximal ATP response, vehicle zero; activation, % at 3 µM; actives 0.48% (n = 360,000); in the data active means activation above about 15%;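 further: untransfected CHO-K1 host cells lacking M1 receptor as counterscreen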
# M1 PAM = human M1 muscarinic receptor positive allosteric modulators, primary screen, CHO-K1 cells, Fluo-8 calcium fluorescence, 1536-well; Muscarinic acetylcholine receptor M1 (Homo sapiens), P11229; CHO-K1 hM1, ACh EC20; 0% = ACh EC20, 100% = maximal ACh; actives 0.088% (n = 360,000); activation, % at 3 µM; in the data active means activation above about 19%, passing the limit was not always enough
# M1 antag = human M1 muscarinic receptor antagonists, primary screen, CHO-K1 cells, Fluo-8 calcium fluorescence, 1536-well; Muscarinic acetylcholine receptor M1 (Homo sapiens), P11229; CHO-K1 hM1, ACh EC80 antagonist; inhibition, % at 3 µM; actives 1.3% (n = 360,000);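 active means percent inhibition above its own plate's cutoff, namely the mean of that plate's compound wells plus 3 SD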;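 further: peak over basal fluorescence ratio during 140 s after agonist addition; 0% = ACh EC80 plus DMSO and 100% = DMSO alone without agonist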
# CHO-K1 Ca antag = nonselective inhibitor or artifact in parental CHO-K1 cells; inhibition, % at 3 µM; ATP-induced calcium, Fluo-8 fluorescence; actives 0.6% (n = 360,000); AID 602250;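 active means inhibition above a per-plate cutoff, the plate's mean sample inhibition plus 3 SD, cut at about 24% in these data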;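 further: 0% = DMSO plus EC80 ATP and 100% = DMSO alone without ATP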
# CHO-K1 Ca PAM = nonselective calcium activators in parental CHO-K1 cells, primary screen, counter-screen for M1 PAM project, cell-based, Fluo-8 calcium fluorescence, full deck, 1536-well; actives 0.02% (n = 360,000); AID 602247, 2012; activation, % at 3 µM; ATP EC20; 0% at ATP EC20, 100% at ATP max;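 active means activation above the run cutoff, the mean activation of all test compounds plus 3 SD, cut at about 40% in these data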;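 further: peak over basal fluorescence ratio in a 140 s read after ATP addition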
# An asterisk follows results filed as active; . = no result shown; ! = not active in a repeat. The list is not random: actives were taken first. Their share in the collection is about 2.3%.
SMILES,M1 ag,M1 ag parental,M1 PAM,M1 antag,CHO-K1 Ca antag,CHO-K1 Ca PAM
Cc1c(C(=O)N(CCO)Cc2ccccc2)oc2c(F)cccc12,-5,2,8,-9,-6,1
Cc1ccc2nc(Cl)c(/C=N/Nc3nc(C)cc(C)n3)c(=O)n2c1,-3,1,8,-6,2,-5
O=C(O)CSc1cn(Cc2ccccc2)c2ccccc12,-3,1,9,-12,-9,13
CC(=O)N1CCN(c2ccccc2NC(=O)COc2cc(C)ccc2C(C)C)CC1,2,4,-10,30*,11,0
NC(=O)c1ccsc1NC(=O)COC(=O)CCOc1ccccc1,5,17*,-12,15,2,-13
CCN(CC#CCC1(O)c2ccccc2-c2ccccc21)C(C)C,-6,0,-22,71*,1,2
CC(=O)Nc1ccc(/C=N/N2C(=O)NC(C)(c3ccc(OC(F)F)cc3)C2=O)cc1 (stereo not drawn),27*,6,-1,12,-10,11
O=c1[nH]c(/C=C\c2cccc(F)c2)nc(O)c1[N+](=O)[O-],4,1,8,-20,-60,41*
Nc1nonc1-n1nnc(C(=O)N/N=C/c2ccc(F)cc2)c1-c1cccs1,19*,7,4,-1,-12,6
COc1ccc(-c2cc(C(=O)Nc3cc(OC)cc(C(=O)Nc4cccc(C(F)(F)F)c4)c3)[nH]n2)cc1,1,1,-11,41*!,4,1
Cc1ccc(-c2nc(CS(=O)CC(=O)NCc3ccccc3)c(C)o2)cc1 (stereo not drawn),5,0,24*,-15,-20,23
CC(NC(=O)c1ccccc1)C(c1cccs1)N1CCOCC1 (stereo not drawn),-1,1,5,-9,-13,25
OC(COc1cccc2ccccc12)CN1CCN(c2cccc(Cl)c2)CC1 (stereo not drawn),-2,21*,6,-16,9,-9
O=c1c2cn(Cc3ccccc3)c3ccccc3c-2nn1Cc1ccc(F)cc1Cl,20*,0,31*,-9,-9,-2
COc1ccc(/C=C/C(=O)N(C)Cc2cccs2)cc1S(=O)(=O)N1CCOCC1,-8,16*,4,6,0,5
COc1cccc(OC)c1C(=O)Nc1ccc(N2CCCC2)cc1,-7,0,-19,31*,-2,-18
CCC(NC(=O)c1cncc(Br)c1)c1ccccc1 (stereo not drawn),-3,1,5,0,-4,11
Cc1cccc(NC(=O)CNC(=O)COc2cccnc2[N+](=O)[O-])c1C,-3,-1,-6,11,-3,0
O=c1c2cc(F)ccc2sn1-c1ccccc1Cl,-1,0,-1,-4,4,5
O=C(C1CCC1)N1CCN(c2cccc(C(F)(F)F)c2)CC1,-3,2,6,-23,-9,8
Cc1cccc2cc(-c3ccccc3)c(-c3ccccc3)c[n+]12,-9,0,-23,52*,-6,12
O=C(Nc1cccc(Cl)c1)Nc1csc([N+](=O)[O-])c1,6,16*,0,26,20,-6
Oc1ccc(/C=N/Nc2nc(-c3cccnc3)nc3ccccc23)c(O)c1,-1,6,-3,9,-5,12
c1ccc(CCC2CCCCN2Cc2nc(-c3ccc4c(c3)OCO4)no2)nc1 (stereo not drawn),-3,8,-14,35*,2,-14
O=C(c1cc(C2CC2)nn1-c1ccccc1)N1CCN(c2ccccn2)CC1,-8,1,-21,30*,7,8
SMILES,M1 ag,M1 ag parental,M1 PAM,M1 antag,CHO-K1 Ca antag,CHO-K1 Ca PAM
O=C(c1ccccc1)c1sc(N2CCOCC2)nc1-c1ccccc1,-10,3,-9,7,10,4
Nc1nc(N2CCCCC2)nc2ccccc12,-4,0,-10,26,10,-7
CC1(c2ccccc2)NC(=O)N(CC(=O)NCc2ccc3c(c2)OCO3)C1=O (stereo not drawn),-4,1,8,-4,-8,7
Cc1nc(N/C(N)=N/S(=O)(=O)c2ccc([N+](=O)[O-])cc2)nc2ccccc12,-8,0,10,1,-7,24
CCOC(=O)CNC(=O)C1CCN(S(=O)(=O)c2ccc(-c3nn[nH]n3)cc2)CC1,-2,0,3,-19,-8,-1
COc1ccc(C(CCNCc2ccc(N(C)C)cc2)c2ccccc2)cc1 (stereo not drawn),-7,22*,-3,14,3,-9
Clc1ccc(Cn2cccn2)cn1,-5,0,6,-4,-16,6
CCOc1ccc(C(=O)c2cc([N+](=O)[O-])ccc2Cl)cc1,-6,0,-13,14,-7,12
Cc1nnc(SCC(=O)Nc2cccc(S(=O)(=O)N(C)c3ccccc3)c2)s1,1,14,-19,36*,21,-6
Nc1nc(N)c(N=O)c(Nc2cccc(Cl)c2)n1,.,5,.,.,-29,24
COc1ccc(C(=O)CSc2nnc(CNC(=O)c3ccc(OC)c(OC)c3)n2C)cc1,-4,0,6,-6,4,7
O=C(NC(=S)Nc1ccc(S(=O)(=O)N2CCCCC2)cc1)c1ccccc1,1,0,19*,-56,5,-3
O=C1CN(CC(=O)Nc2ccc(Cl)cc2)CCN1,-2,0,3,-6,-1,13
CCn1nnnc1NCc1ccc(N2CCCC2)cc1,-5,0,-22,89*,-14,14
CCn1cc(C(=O)NC2CCCc3c2cnn3-c2cccc(C)c2C)cn1 (stereo not drawn),3,14,-8,31*,25*,-2
O=C(O)CC(Cc1ccc(Cl)cc1)C(=O)NCC12CC3CC(CC(C3)C1)C2 (stereo not drawn),-6,0,-11,31*,-5,0
Nc1ccn([C@@H]2O[C@H](C(=O)N[C@H](CO)Cc3ccccc3)[C@@H](O)[C@H]2O)c(=O)n1,3,1,10,-26,-13,16
COc1ccc(NC(=O)CCN2CCN(S(=O)(=O)c3ccc(Cl)cc3)CC2)cc1,1,4,8,-9,-35,33
